PD-1 reversal: activators reversing PD-1 mediated T-cell inhibition. primary human CD4 T cells, PD-L1 beads, CellTiter-Glo 96 h. activation, % (test concentration not listed). 29,000 tested, under 10 active; call rule not given here;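 also: 0% = median vehicle wells and 100% = positive control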
STK33 kin inh: blocks human STK33 kinase activity. Q9BYT3. 27,000 compounds, 0.44% hits. inhibition, % at 12.5 µM. ADP-Glo luminescence, MBP substrate; in the data active = inhibition above about 20%
Target sequence (Q9BYT3 whole entry, looked up): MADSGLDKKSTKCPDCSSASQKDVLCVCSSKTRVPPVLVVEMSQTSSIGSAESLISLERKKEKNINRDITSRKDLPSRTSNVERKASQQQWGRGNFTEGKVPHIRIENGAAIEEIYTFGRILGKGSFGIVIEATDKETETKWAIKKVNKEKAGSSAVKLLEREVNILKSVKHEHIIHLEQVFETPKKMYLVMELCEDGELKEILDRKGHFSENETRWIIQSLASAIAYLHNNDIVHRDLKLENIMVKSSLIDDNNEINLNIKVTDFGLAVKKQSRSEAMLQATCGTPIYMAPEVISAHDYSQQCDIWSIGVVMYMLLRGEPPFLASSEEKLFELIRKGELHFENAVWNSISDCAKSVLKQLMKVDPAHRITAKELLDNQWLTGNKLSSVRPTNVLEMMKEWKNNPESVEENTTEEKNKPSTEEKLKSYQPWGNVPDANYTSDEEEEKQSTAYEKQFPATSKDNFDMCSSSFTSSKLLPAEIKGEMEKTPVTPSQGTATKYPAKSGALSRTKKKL
NOMO-1 viab: STK33 inhibitor candidate reducing NOMO-1 cell viability; NOMO-1 AML viability, CellTiter-Glo luminescence, 72 h; inhibition, % (concentration not given with the values); 37,000 compounds, 7.5% hits; AID 2330; in the data active = inhibition above about 80%
* = called active by the depositor; ? = inconclusive; . = no result shown. This excerpt belongs to a sample that is enriched for hits.

SMILES	PD-1 reversal	STK33 kin inh	NOMO-1 viab
CCc1cccc(C)c1NC(=O)CSc1nnc(-c2ccccc2)o1	1.9	-3.3	17.6
C[C@H]1CN([C@@H](C)CO)C(=O)c2cccc(NC(=O)C3CCOCC3)c2O[C@@H]1CN(C)S(=O)(=O)c1cn(C)cn1	0.6	.	4.8
C[C@@H]1CN([C@H](C)CO)C(=O)Cc2cc(NC(=O)Cn3cnnn3)ccc2O[C@@H]1CN(C)Cc1ccccc1	1.2	4.7	4.7
C[C@H](CO)N1C[C@H](C)[C@H](CN(C)S(=O)(=O)c2ccc(Cl)cc2)Oc2ccc(NC(=O)Nc3ccc(C(F)(F)F)cc3)cc2CC1=O	-5.4	-0.1	133.6*
C[C@@H]1CN([C@H](C)CO)C(=O)Cc2cc(NC(=O)Nc3ccc(C(F)(F)F)cc3)ccc2O[C@H]1CN(C)CC1CCCCC1	-9.2	-5.4	116.4*
CSc1sc(C(=O)O)c(I)c1S(=O)(=O)C(C)C	-0.2	.	-8.3
C[C@@H]1CN([C@H](C)CO)C(=O)c2cccc(NC(=O)Nc3ccc(C(F)(F)F)cc3)c2O[C@H]1CN(C)Cc1ccncc1	.	.	42.3
CC(C)(C)c1cc(O)c(C(C)(C)C)cc1O	.	-0.1	114.3*
CC(C)NC(=O)Nc1ccc2c(c1)CC(=O)N([C@H](C)CO)C[C@@H](C)[C@H](CN(C)S(=O)(=O)c1ccc(F)cc1)O2	.	.	-4.3
O=C(Cn1cnc2sc(-c3ccccc3)cc2c1=O)Nc1cccc(C(F)(F)F)c1	1.1	2.1	19.8
CC(CCc1ccccc1)N=c1c([N+](=O)[O-])nn(-c2ccccc2)n1O (stereo not given)	1.2	-2.7	18.2
C[C@@H]1CN([C@H](C)CO)C(=O)Cc2cc(NC(=O)Nc3ccc(F)cc3)ccc2O[C@@H]1CN(C)S(=O)(=O)c1cn(C)cn1	.	1.0	20.0
O=C(CC1(O)C(=O)N(C/C=C/c2ccccc2)c2ccccc21)c1ccccn1 (stereo not given)	-5.8	5.6	123.1*
CS(=O)(=O)N(CC(=O)Nc1ccc(C(F)(F)F)cc1)c1cccc(C(F)(F)F)c1	-4.6	-1.4	67.3
Cc1sc(NC(=O)c2cc3ccccc3oc2=O)c(C(=O)NCc2cccnc2)c1C	1.6	1.8	7.3
C[C@H](CO)N1C[C@H](C)[C@H](CN(C)Cc2ccc(C(=O)Nc3ccccc3N)cc2)Oc2ccc(NC(=O)Cn3cnnn3)cc2CC1=O	-0.5	.	96.6*
C[C@H]1CN([C@@H](C)CO)C(=O)c2cccc(NC(=O)Nc3ccc4c(c3)OCO4)c2O[C@@H]1CN(C)C(=O)Nc1ccc2c(c1)OCO2	-0.6	.	40.8
COc1ccc(-c2nc(SCC(=O)N3c4ccccc4Sc4ccccc43)n[nH]2)cc1	.	-1.4	39.7
O=C(O)CNc1ncnc2oc(-c3ccccc3)c(-c3ccccc3)c12	-5.2	43.4*	9.6
C[C@@H]1CN([C@@H](C)CO)C(=O)c2cccc(NC(=O)Nc3ccccc3)c2O[C@@H]1CN(C)Cc1ccc(Cl)c(Cl)c1	-3.0	.	116.1*
COc1ccc(S(=O)(=O)N(C)C[C@@H]2Oc3ccc(NC(=O)Nc4ccc(C(F)(F)F)cc4)cc3C(=O)N([C@@H](C)CO)C[C@H]2C)cc1	-0.1	.	48.4
COC(=O)c1ccccc1NC(=O)c1ccccc1NS(=O)(=O)c1cccc2cccnc12	-3.8	-3.4	-5.2
C[C@H]1CN([C@@H](C)CO)C(=O)c2cccc(NS(=O)(=O)c3cn(C)cn3)c2O[C@H]1CN(C)Cc1ccc(C(=O)Nc2ccccc2N)cc1	1.3	.	25.5
C[C@H]1CN([C@@H](C)CO)C(=O)c2cc(NS(=O)(=O)c3ccccc3)ccc2O[C@H]1CN(C)Cc1ccc(C(=O)Nc2ccccc2N)cc1	-1.6	.	?
C[C@@H]1CCCCO[C@@H](CN(C)C(=O)Nc2ccccc2)[C@@H](C)CN([C@H](C)CO)C(=O)c2cc(NC(=O)Nc3ccc(C(F)(F)F)cc3)ccc2O1	-1.3	7.2	70.1
SMILES	PD-1 reversal	STK33 kin inh	NOMO-1 viab
C[C@H]1CN([C@@H](C)CO)C(=O)Cc2cc(NS(=O)(=O)c3ccc(Cl)cc3)ccc2O[C@@H]1CN(C)Cc1ccc2c(c1)OCO2	.	-2.3	48.1
COc1ccc(NC(=O)N(C)C[C@@H]2Oc3c(NC(=O)Nc4cccc5ccccc45)cccc3C(=O)N([C@H](C)CO)C[C@@H]2C)cc1	-4.3	.	37.5
C[C@@H]1CN([C@@H](C)CO)C(=O)c2cccc(NC(=O)Nc3ccc4c(c3)OCO4)c2O[C@@H]1CN(C)C(=O)Nc1ccc2c(c1)OCO2	-0.1	.	55.0
CC(C)NC(=O)Nc1ccc2c(c1)C(=O)N([C@@H](C)CO)C[C@@H](C)[C@@H](CN(C)Cc1ccc(Cl)c(Cl)c1)O2	1.2	0.3	6.9
C[C@@H]1CN([C@H](C)CO)C(=O)c2cc(NC(=O)Nc3ccc(C(F)(F)F)cc3)ccc2O[C@@H]1CN(C)Cc1ccc(-c2ccccc2)cc1	0.7	.	-11.6
C/C=C(/C)C(=O)O[C@@H]1c2cc(OC)c(OC)cc2-c2c(ccc(OC)c2OC)C[C@H]2C(=O)OC[C@H]12	-1.7	-5.0	116.8*
Cc1ccc(Nc2nc(N)nc(CN3CCN(C(c4ccccc4)c4ccccc4)CC3)n2)cc1	-9.2	6.2	89.4*

High-throughput results deposited in PubChem by Broad Institute.
